# MCF10A rerep = A quantitative high throughput screen for small molecules that induce DNA re-replication in MCF 10a normal breast cells | 350,000 tested, 2.9% active | MCF 10A DNA re-replication, Hoechst nuclear intensity, 48 h | Potency, µM (titrated, usually from 46.1 µM), for the others: top-dose activity, positive = re-replication, most hits filed as activators | AID 624296, 2012; also: % of control where 0% means no effect; nearly all actives have a fitted effect of over 50% in size
# SW480 rerep = A quantitative high throughput screen for small molecules that induce DNA re-replication in SW480 colon adenocarcinoma cells; SW480 DNA re-replication, Hoechst DNA content imaging, 48 h; Potency, µM (titrated, usually from 46.1 µM), for inactives: at the highest dose re-replication activation, actives largely listed as activators; 340,000 tested, 1.8% active; also: % of control where 0% means no effect; nearly all actives have a fitted effect of over 55% in size
#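 Hoechst fluorescence of nuclei (405 nm excitation, 500-530 nm emission) measured by plate-scanning imager after 48 hr compound exposure at 37 C; re-replication scored as increased number of nuclei with elevated intensity.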
# KB-V1 cytotox = qHTS assay for MDR1-selective chemotherapeutics: Primary screen using the drug-selected MDR subline cells KB-V1 | 400,000 tested, 3.4% active | Potency, µM (series often up to 46.1 µM), actives largely listed as cytotoxic | KB-V1 MDR cells viability, CellTiter-Glo, 72 h | AID 1347076, 2019; also: % is scaled to controls: 0 for no effect and ±100 for the full control effect; nearly all actives have a fitted effect of over 60% in size
#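 Drug-selected KB-V1 cells, grown in DMEM lacking phenol red with 10% FBS, receive compound titrations; after three days at 37 degrees C, surviving cell ATP is quantified by CellTiter-Glo luminescence and responses normalized and curve-fitted.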
# KB-3-1 cytotox = qHTS assay for MDR1-selective chemotherapeutics: Primary screen using the parental adenocarcinoma cell KB-3-1. KB-3-1 viability, CellTiter-Glo ATP luminescence, 72 h. 400,000 tested, 1.4% active. AID 1347075, 2019. Potency, µM (top dose mostly 46.1 µM), hits mostly cytotoxic; also: % is scaled to controls: 0 for no effect and ±100 for the full control effect; nearly all actives have a fitted effect of over 60% in size
#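 KB-3-1 cells, DMEM (no phenol red) + 10% FBS; compound by pin transfer, 72 h, 37 °C. Readout: CellTiter-Glo luminescence after 10 min. Data normalized, curve-fitted.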
# PINK1 expr mod = A Quantitative High throughput Screen to Identify Chemical Modulators of PINK1 Expression | PINK1 immunofluorescence, high-content cytometry, 24 h | Potency, µM (highest dose often 76.6 µM), for the others: at the highest dose activation (PINK1 increase), most hits filed as activators | 410,000 tested, 0.2% active | AID 624263, 2012; active = well fitted activation curve with a large enough effect; inconclusive = small, poorly fitted or top-dose-only effect; cell line not stated here; also: % of control where 0% means no effect; nearly all actives have a fitted effect of over 65% in size
#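 PINK1 protein level read as immunofluorescence by microplate cytometer in a fixed, stained stable cell line after 24 h exposure to five compound concentrations, with CCCP as control.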
# Starred values were filed as active, the others as inactive; i = inactive; ? = inconclusive; · = no result shown; ! = a repeat was not active; [ ] = remark or other dose. An excerpt weighted towards active compounds, which were near 6.7% of everything screened. Unless noted, calls follow the shape of the dose curve; as a rule, active = well fitted curve in the direction sought with a large enough effect; inconclusive = small, poorly fitted or top-dose-only effect, or another doubt; inactive = no such curve, though single readings can be large; an effect the other way counts as inactive or inconclusive. Potency is read from the fitted curve at half-maximal effect.
SMILES,MCF10A rerep,SW480 rerep,KB-V1 cytotox,KB-3-1 cytotox,PINK1 expr mod
CCn1c(C)cc(C)c(C#N)c1=O,?,21.8%,i,i,2.7%
COc1cccc(Nc2ncc3nc(CCc4ccccc4)c(=O)n(Cc4cccs4)c3n2)c1,·,·,·,·,28.2µM*
COC(=O)c1c(-c2ccc(OC)cc2)sc2ccc(N3CCOCC3)cc12,10.5%,0.5%,i,14.6µM*,0.2%
COc1cc(-c2noc(C)c2-c2ccc3[nH]ccc3c2)cc(OC)c1OC,?,2.59µM*,1.84µM*!,1.84µM*,6.1%
Cc1ncc(CO)c(/C=N/Nc2cccc(Cl)n2)c1O,3.0%,-0.6%,i,i,-1.4%
CCC(C)n1cnc2c(c1=O)c1nc3ccccc3nc1n2Cc1ccc(OC)cc1 (configuration not stated),?,9.9%,14.6µM*,i,2.6%
CC(=O)c1ccc(NC(=O)Cn2c(=O)n(Cc3ccco3)c(=O)c3sc4ccccc4c32)cc1,·,·,i,i,10.9%
CCOC(=O)c1c(C)nc2ccc(C)cn12,?,-7.7%,i,?,-0.2%
Cc1ccc(NC(=O)C2CCN(S(=O)(=O)c3cccs3)CC2)cc1,-14.8%,-23.6%[1.84 µM],i,i,-1.6%
O=C(CCS(=O)(=O)c1ccc(Cl)cc1)Nc1nnc(-c2cccs2)o1,?,1.64µM*,i,i,0.0%
O=C(Nc1cccc(F)c1)C1CCN(c2nc3ccccc3nc2C(F)(F)F)CC1,·,·,?,?,23.3%
COc1cc(C(=O)N/N=C(\C)Cc2ccccc2)cc(OC)c1OC,2.06µM*,2.59µM*,i,i,3.8%
COc1ccc(C(=O)CC(=O)c2ccc(OC)cc2)cc1,4.3%,1.4%,?,i,4.2%
CCCc1sc(N/N=C/c2ccccn2)nc1-c1ccc(F)cc1,-0.3%,-5.8%,10.3µM*,?,12.6µM*
O=C1C2=C(Nc3ccccc3SC2c2ccco2)c2ccccc21 (configuration not stated),16.4µM*,6.2%,i,i,2.3%
COc1cc2c(cc1NC(=O)CSc1nc3ccc(C)cc3[nH]1)oc1ccccc12,5.17µM*,14.3%,·,·,·
CN(C)CCNC(=O)C1(C)Cc2c(-c3cccc(C(F)(F)F)c3)ccnc2O1 (configuration not stated),·,·,i,i,-0.9%
Cc1ccc2nc(-c3cccnc3)cc(C(=O)Nc3ccccc3[N+](=O)[O-])c2c1,14.6µM*,?,·,·,1.2%
CC1=C(C(=O)N2CCCCCC2)CC(CC(=O)NC(c2ccccc2)c2ccccc2)C(=O)N1CCC1=CCCCC1 (configuration not stated),·,·,16.4µM*,?,9.6%
Cn1cnc2c1c(=O)n(Cc1cccc(Br)c1)c(=O)n2C,203.1%[0.0737 µM],-7.7%,i,i,0.4%
CCOCCCNC(=S)Nc1ccc2nc(N3CCCC3)cc(C)c2c1,1.4%,-62.4%,7.31µM*,i,2.3%
CCOC(=O)c1c(N/N=C/c2cccnc2)n[nH]c1C,?,?,5.8µM*,9.2µM*,7.4%
Cc1cc(N2C(=O)C3C4c5ccccc5C(c5ccccc54)C3C2=O)no1 (configuration not stated),?,6.2%,8.2µM*,i,0.9%
COc1cc(C2C(=O)N(C3CCCCC3)CC(=O)N2C2CCCCC2)ccc1OC(C)C (configuration not stated),·,·,·,·,2.5%
CN(c1ccccc1)S(=O)(=O)c1cc(C(=O)OCC(=O)c2c(N)n(C)c(=O)n(C)c2=O)ccc1Cl,3.4%,-5.9%,16.4µM*,i,7.1%
SMILES,MCF10A rerep,SW480 rerep,KB-V1 cytotox,KB-3-1 cytotox,PINK1 expr mod
CC(=O)Cc1nsc(NC(=O)c2ccc(-c3ccccc3Cl)o2)n1,11.6µM*,?,?,?,2.9%
C[C@H]1COC[C@@H](C/C=C/c2ccccc2)N1c1ccccc1,·,·,i,i,13.5%
CC(C)c1nnc(SCC(=O)NC2CCCC2)n1C,-1.4%,-15.5%,i,i,0.8%
COCCCNC(=S)Nc1cc2oc3ccccc3c2cc1OC,9.2µM*,11.6µM*,?,?,2.8%
CCOc1ccc(CN(C(=O)c2ccccn2)c2ccc(OC)c(Cl)c2)cc1,23.1µM*,?,?,?,9.5%
N#CC1=C(SCC(=O)NC23CC4CC(CC(C4)C2)C3)NC(=O)C(C#N)C12CCCCC2 (configuration not stated),16.4µM*,13.2%,11.6µM*,?,?
O=[N+]([O-])c1ccc(Oc2cccc3cccnc23)c([N+](=O)[O-])c1,20.6µM*,?,20.6µM*,i,5.9%
Cc1ccc(S(=O)(=O)N2CCCCC2)cc1C(=O)N(C)CC(=O)Nc1ccc(Cl)c(C(F)(F)F)c1,23.1µM*,?,?,?,22.9%
Cn1cc(C(=O)N/N=C/C(Br)=C\c2ccccc2)ccc1=O,?,18.4µM*,i,i,23.0%
O=C(Nc1ccc(Cl)c(C(F)(F)F)c1)c1cc2nc(-c3ccc4c(c3)OCO4)cc(C(F)(F)F)n2n1,·,·,i,i,2.2%
COc1cccc(NC(=O)CSc2nc3ccccc3cc2Cc2ccccc2)c1,0.1%,-0.3%,i,i,0.4%[38.3 µM]
CC(C)CN(C(=O)CN(C)S(=O)(=O)c1ccc(Cl)cc1)C1CCS(=O)(=O)C1 (configuration not stated),1.3%,2.5%,i,i,?
CCC1CCCCN1C(=O)c1cc(COc2ccc3ncccc3c2)on1 (configuration not stated),-0.2%,-13.8%,1.64µM*,4.11µM*,2.5%
COc1ccc(-c2nc(CCl)cs2)cc1OC,-3.4%,-4.7%,?,i,-2.2%
O=[N+]([O-])c1ccc(NN=Cc2cccc3ccccc23)nc1,?,3.26µM*,i,?,1.6%
CCn1c(SCC(=O)Nc2oc(-c3ccccc3)c(-c3ccccc3)c2C#N)nnc1-c1ccco1,?,8.9%,?,i,-1.0%
Cc1ccc2nc(-c3cccc(NS(C)(=O)=O)c3)cc(-c3ccccc3)c2c1,?,?,18.4µM*,?,-1.8%
Cc1ccc([N+](=O)[O-])cc1NC(=O)CN(C(=O)c1ccc(Cl)cc1)C1CCCCC1,9.8%,15.6%,23.1µM*,?,0.0%
CC(=O)Nc1cccc(-c2nnc(-c3ccccc3)o2)c1,-12.4%,-2.2%,?,i,0.4%
Cc1ccc(OCC(=O)Nc2ccccc2N2CCCC2)c(C)c1,67.0%,4.5%,i,i,?

# Compound activity from PubChem.
